# In PubChem BioAssay (NCI):
# This is part of a sample that, as a whole, favours compounds with a hit. Of some 79,000 tested, about 15% had one in any assay. Values without a mark were called inactive. Activity calls are given as the source filed them. Cut-off read from the data, not from the text of the source: active = growth inhibition above about 70%; inactive = the rest.
# Experiments:
# [1] = NCI Yeast Anticancer Drug Screen. Data for the rad52 strain (AID 147);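 note: 0% = growth of vehicle-treated control cultures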; conditions: S. cerevisiae rad52 mutant growth inhibition, active compounds read high
# Outline: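 Inhibition of yeast growth, referenced to vehicle controls, was the measured output for a strain with defective DNA damage repair.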
# [2] = NCI Yeast Anticancer Drug Screen. Data for the wt1 strain (AID 149);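 note: 0% = growth of vehicle-treated wt1 cultures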; conditions: S. cerevisiae wt1 strain (SPY 50644) growth inhibition, active compounds read high
# Outline: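 Measured: growth of wt1 yeast under compound versus vehicle treatment, reported as inhibition.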
# [3] = NCI Yeast Anticancer Drug Screen. Data for the rad50EPP+ strain (AID 151);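 note: 0% = growth of vehicle-treated control cultures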; conditions: S. cerevisiae rad50 mutant strain, active compounds read high
# Outline: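 Genetically defined yeast (rad50EPP+, DNA damage repair alteration) is grown with compound, and inhibition of growth is expressed relative to vehicle-treated controls.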
# [4] = NCI Yeast Anticancer Drug Screen. Data for the mgt1 strain (AID 153); conditions: S. cerevisiae mgt1 mutant growth inhibition, active compounds read high
# Outline: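 In the mgt1 strain, test compounds were added and growth inhibition was determined relative to vehicle-treated controls.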
# [5] = NCI Yeast Anticancer Drug Screen. Data for the rad50 strain (AID 155);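 note: 0% = growth of vehicle-only cultures of the same strain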; conditions: S. cerevisiae rad50 strain growth inhibition, active compounds read high
# Outline: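 Growth of the mutant yeast was measured after compound exposure and referenced to vehicle-treated cultures.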
# [6] = NCI Yeast Anticancer Drug Screen. Data for the mec2-1 strain (AID 157); conditions: S. cerevisiae mec2-1 strain, active compounds read high
# Outline: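 Each compound was tested on mec2-1 yeast, a strain altered in DNA damage repair or cell cycle control. Growth inhibition is reported relative to vehicle.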
# [7] = NCI Yeast Anticancer Drug Screen. Data for the rad14 strain (AID 159);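 note: 0% = growth of vehicle-treated control cultures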; conditions: S. cerevisiae rad14 strain growth inhibition, active compounds read high
# Outline: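 Here, inhibition of yeast growth was measured after compound exposure, using a strain with a genetic defect in DNA damage repair and vehicle-treated cultures as the reference.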
# [8] = NCI Yeast Anticancer Drug Screen. Data for the sgs1 mgt1 strain (AID 161);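 note: 0% = growth of cultures given vehicle only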; conditions: S. cerevisiae sgs1 mgt1 strain, active compounds read high
# Outline: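 Mutant yeast exposed to compound; growth scored against vehicle-only wells.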
# [9] = NCI Yeast Anticancer Drug Screen. Data for the cln2 rad14 strain (AID 165);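 note: 0% = growth equal to vehicle treated cultures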; conditions: S. cerevisiae cln2 rad14 strain, active compounds read high
# Outline: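 Test compounds were added to cln2 rad14 yeast cultures; inhibition of growth was then determined by comparison with vehicle treatment.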
# [10] = NCI Yeast Anticancer Drug Screen. Data for the bub3 strain (AID 167); conditions: S. cerevisiae bub3 mutant strain, active compounds read high
# Outline: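 Whole-cell yeast assay. The mutant strain was incubated with compounds, and growth inhibition was determined by comparison with vehicle-treated cells.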
# [11] = NCI Yeast Anticancer Drug Screen. Data for the wt2 strain (AID 169);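 note: 0% = growth of vehicle-treated yeast cultures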; conditions: S. cerevisiae wt2 strain growth inhibition, active compounds read high
# Outline: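 The panel's yeast strains carry defined changes in DNA repair or cell cycle genes. Each strain is grown with compound, and growth loss is scored relative to vehicle.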
# [12] = NCI Yeast Anticancer Drug Screen. Data for the mlh1 strain (AID 171);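 note: 0% = growth of vehicle-treated control cultures of the same strain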; conditions: S. cerevisiae mlh1 strain growth inhibition, active compounds read high
# Outline: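 Inhibition values reflect reduced yeast growth in the presence of compound, referenced to vehicle controls, using a strain chosen for its alteration in DNA repair or cell cycle control.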
# [13] = NCI Yeast Anticancer Drug Screen. Data for the sgs1 strain (AID 173);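 note: 0% = growth of vehicle-only control cultures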; conditions: S. cerevisiae sgs1 mutant, active compounds read high
# Outline: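 Vehicle-treated cultures served as reference for growth inhibition of a yeast strain altered in DNA damage repair or cell cycle control after compound exposure.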
# [14] = NCI Yeast Anticancer Drug Screen. Data for the mlh1 rad18 strain (AID 175); conditions: S. cerevisiae mlh1 rad18 strain growth inhibition, active compounds read high
# Outline: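 Inhibition values reflect reduced growth of mutant yeast versus vehicle-treated controls following compound exposure; the mutations affect DNA damage repair.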
# [15] = NCI Yeast Anticancer Drug Screen. Data for the rad18 strain (AID 177); conditions: S. cerevisiae rad18 mutant growth inhibition, active compounds read high
# Outline: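 Steps: expose repair-mutant yeast to compound; measure growth; express as inhibition relative to vehicle control.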
# [16] = at 5.0 µM (retest, dose inferred, filed as 0.5)
# [17] = at 50.0 µM (retest, dose inferred, filed as 5.0)
compound,measurement,setting,value
CC1CCC2(C(=O)O)CCC3(C)C(=CCC4C5(C)CC(O)C(O)C(C)(CO)C5C(O)CC43C)C2C1C (stereo not drawn),growth inhibition,[1]; at 1.2 µM,-23%
same,growth inhibition,[1]; at 3.7 µM,-25%
same,growth inhibition,[1]; at 11.0 µM,-28%
same,growth inhibition,[1]; at 33.0 µM,-15%
same,growth inhibition,[1]; at 100.0 µM,81% (active)
same,growth inhibition,[2]; at 1.2 µM,-17%
same,growth inhibition,[2]; at 3.7 µM,-20%
same,growth inhibition,[2]; at 11.0 µM,-17%
same,growth inhibition,[2]; at 33.0 µM,-3%
same,growth inhibition,[2]; at 100.0 µM,80% (active)
same,growth inhibition,[3]; at 1.2 µM,0%
same,growth inhibition,[3]; at 3.7 µM,-7%
same,growth inhibition,[3]; at 11.0 µM,-2%
same,growth inhibition,[3]; at 33.0 µM,3%
same,growth inhibition,[3]; at 100.0 µM,33%
same,growth inhibition,[4]; at 1.2 µM,-34%
same,growth inhibition,[4]; at 3.7 µM,-34%
same,growth inhibition,[4]; at 11.0 µM,-32%
same,growth inhibition,[4]; at 33.0 µM,-36%
same,growth inhibition,[4]; at 100.0 µM,47%
same,growth inhibition,[5]; at 1.2 µM,13%
same,growth inhibition,[5]; at 3.7 µM,-20%
same,growth inhibition,[5]; [16],54%
same,growth inhibition,[5]; at 11.0 µM,-20%
same,growth inhibition,[5]; at 33.0 µM,-28%
same,growth inhibition,[5]; [17],88% (active)
same,growth inhibition,[5]; at 50.0 µM,76.9% (active)
same,growth inhibition,[5]; at 100.0 µM,63%
same,growth inhibition,[6]; at 1.2 µM,-15%
same,growth inhibition,[6]; at 3.7 µM,-6%
same,growth inhibition,[6]; [16],-1%
same,growth inhibition,[6]; at 11.0 µM,-17%
same,growth inhibition,[6]; at 33.0 µM,-15%
same,growth inhibition,[6]; [17],90% (active)
same,growth inhibition,[6]; at 50.0 µM,82.3% (active)
same,growth inhibition,[6]; at 100.0 µM,75% (active)
same,growth inhibition,[7]; at 1.2 µM,-13%
same,growth inhibition,[7]; at 3.7 µM,-13%
same,growth inhibition,[7]; at 11.0 µM,-4%
same,growth inhibition,[7]; at 33.0 µM,6%
same,growth inhibition,[7]; at 100.0 µM,85% (active)
same,growth inhibition,[8]; [16],16%
same,growth inhibition,[8]; [17],70% (active)
same,growth inhibition,[8]; at 50.0 µM,78.7% (active)
same,growth inhibition,[9]; [16],20%
same,growth inhibition,[9]; [17],77% (active)
same,growth inhibition,[9]; at 50.0 µM,39.1%
same,growth inhibition,[10]; at 1.2 µM,-5%
same,growth inhibition,[10]; at 3.7 µM,-2%
same,growth inhibition,[10]; [16],16%
same,growth inhibition,[10]; at 11.0 µM,-1%
same,growth inhibition,[10]; at 33.0 µM,13%
same,growth inhibition,[10]; [17],93% (active)
same,growth inhibition,[10]; at 50.0 µM,88.9% (active)
same,growth inhibition,[10]; at 100.0 µM,95% (active)
same,growth inhibition,[11]; at 1.2 µM,-2%
same,growth inhibition,[11]; at 3.7 µM,-2%
same,growth inhibition,[11]; at 11.0 µM,-1%
same,growth inhibition,[11]; at 33.0 µM,21%
same,growth inhibition,[11]; at 100.0 µM,96% (active)
same,growth inhibition,[12]; at 1.2 µM,-29%
same,growth inhibition,[12]; at 3.7 µM,-8%
same,growth inhibition,[12]; at 11.0 µM,-20%
same,growth inhibition,[12]; at 33.0 µM,-2%
same,growth inhibition,[12]; at 100.0 µM,95% (active)
same,growth inhibition,[13]; at 1.2 µM,-4%
same,growth inhibition,[13]; at 3.7 µM,9%
same,growth inhibition,[13]; at 11.0 µM,-10%
same,growth inhibition,[13]; at 33.0 µM,-17%
same,growth inhibition,[13]; at 100.0 µM,95% (active)
same,growth inhibition,[14]; [16],41%
same,growth inhibition,[14]; [17],78% (active)
same,growth inhibition,[14]; at 50.0 µM,58.7%
same,growth inhibition,[15]; at 1.2 µM,-43%
same,growth inhibition,[15]; at 3.7 µM,-47%
same,growth inhibition,[15]; at 11.0 µM,-42%
same,growth inhibition,[15]; at 33.0 µM,-61%
same,growth inhibition,[15]; at 100.0 µM,87% (active)
